System: Vero E6 infected with SARS-CoV-2
Assay: inhibition of SARS-CoV-2 cytopathic effect; higher = more antiviral protection, active = above 15
Conditions: 48 h

Measured: inhibition of SARS-CoV-2 cytopathic effect

COc1c(C)c2c(c(O)c1C/C=C(\C)CCC(=O)OCCN1CCOCC1)C(=O)OC2 [mycophenolate-mofetil]
active: 10000 nM 16.8%
inactive: 1 nM -1.57% | 8.33 nM 0.08% | 100 nM 0.94% | 833.33 nM -5.7%

CC(C)[C@H]1[C@@H]2CC[C@@H](C2)[C@@H]1N
inactive: 1 nM 0.17% | 8.33 nM 2.01% | 100 nM 5.77% | 833.33 nM 6.62% | 10000 nM 4.27%

CCCC(=O)C1(c2ccccc2)CCN(C(=O)[C@@H](Cc2ccc(OC)cc2)NC(=O)[C@@H](N)Cc2cncn2C)CC1
inactive: 1 nM 0.65% | 8.33 nM -1.21% | 100 nM 0.17% | 833.33 nM -1.38% | 10000 nM 0.37%

CC(C)=CCC[C@](C)(O)[C@@H]1CC=C(C)CC1 [levomenol]
inactive: 1 nM 0.81% | 8.33 nM 4.97% | 100 nM 5.57% | 833.33 nM 3.97% | 10000 nM 0.76%

Nc1c2c(nc3c1CCC3)CCCC2 [ipidacrine]
inactive: 1 nM 1.46% | 8.33 nM 1.94% | 100 nM 1.19% | 833.33 nM 0.32% | 10000 nM 3.14%

N[C@@H](C(=O)O)[C@@H](OCc1ccccc1)C(=O)O.N[C@H](C(=O)O)[C@H](OCc1ccccc1)C(=O)O
inactive: 1 nM -0.96% | 8.33 nM 0.96% | 100 nM -0.27% | 833.33 nM -0.54% | 10000 nM 1.19%

CCOC(=O)[C@@](C)(N)Cc1ccc(O)c(O)c1 [methyldopate]
inactive: 1 nM 6.97% | 8.33 nM 1.54% | 100 nM -0.9% | 833.33 nM 1.46% | 10000 nM 2.33%

— the supplement of paper PMC13380429
